Results with a measured potency or affinity are listed apart.
Experiments:
Staphylococcus aureus = conditions: Concentration 32 ug.mL-1;; ASSAY_TEST Inhibition of Bacterial Growth; detection method Absorption (OD600); MEDIA CAMHB; plate type 384well; NBS; CORNING #3640; time 18 hr
Escherichia coli = conditions: Concentration 32 ug.mL-1;; ASSAY_TEST Inhibition of Bacterial Growth; detection method Absorption (OD600); MEDIA CAMHB; plate type 384well; NBS; CORNING #3640; time 18 hr

Compound | Inhibition (Staphylococcus aureus) [%] | Inhibition (Escherichia coli) [%]
CCCc1nnc2c(=O)n(CC(=O)Nc3cccc(C#N)c3)c3ccccc3n12 | 1.38 | -7.78
O=c1c2sccc2n2c(=O)n(Cc3c(F)cccc3Cl)nc2n1Cc1cccs1 | 6.51 | 0.39
O=C(Cn1nc2c3c4c(sc3ncn2c1=O)CCCC4)NCc1ccccc1Cl | -19.92 | 0.09
COc1cccc(Sc2nc3ccccc3n3c(=O)n(CC(=O)Nc4cc(C)cc(C)c4)nc23)c1 | 0.14 | 3.24
CCc1nnc2c(S(=O)(=O)N(Cc3ccccc3C)c3ccc(C(C)C)cc3)cccn12 | 3.95 | -8.12
O=C(Cn1nc2c(N3CCOCC3)nccn2c1=O)Nc1ccc2c(c1)OCO2 | 15.61 | 0.24
CC(C)(C)Sc1ccc2nn(CC(=O)Nc3ccccc3C(F)(F)F)c(=O)n2n1 | 6.28 | -2.49
COc1cccc(CNC(=O)CSc2nnc3c4cc(-c5cc(C)ccc5C)nn4ccn23)c1OC | 5.75 | -5.6
O=C(Cn1nc2c(SC3CCCCC3)nccn2c1=O)N1CCN(c2ccc(F)cc2)CC1 | 8.31 | -3.97
Cc1nnc2c(=S)[nH]c3ccccc3n12 | 19.6 | 10.5
COc1ccccc1N1CCN(C(=O)Cn2nc3ccc(-c4ccc(C)c(C)c4)nn3c2=O)CC1 | 13.88 | -0.61
O=C(CSc1nnc2c3cc(-c4ccccc4)nn3ccn12)NCc1ccc(Cl)cc1 | 6.91 | -1.12
